Assay outcomes as filed in PubChem BioAssay.
D1 mod: D1 CRE-luciferase signal change, two-sided – cell-based, HEK293 D1, dopamine EC30, D1 allosteric modulator project, primary screen; B-score at 10 µM; dopamine EC30 potentiation; actives deviate in either direction; D(1A) dopamine receptor (Homo sapiens), P21728; 58,000 compounds, 5.9% hits;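 active = luminescence count or its row- and column-corrected plate score outside the 99.7% band of the plate's sample wells, on either side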
PostGolgi ctrl: growth inhibition of yeast control strain, primary screen, counter-screen for post-Golgi transport modulator project. 98,000 compounds, 5% hits. efflux-deficient yeast background strain, growth absorbance A615, 16 h. inhibition, % at 10 µM. AID 738, 2007
DAT uptake mod: changed hDAT dopamine uptake under cocaine IC80, either direction, primary screen, cocaine antagonist project, cell-based, LLC-PK1 hDAT, [14C]-dopamine uptake, MLSMR; LLC-PK1 hDAT cells, [14C]-dopamine uptake with cocaine IC80; actives deviate in either direction; Sodium-dependent dopamine transporter (Homo sapiens), Q01959; AID 449768, 2010; B-score at 10 µM; 110,000 compounds, 1.3% hits;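 active = Z score or B-score, a plate-position-corrected score, falls beyond the plate's 99.7% confidence bounds, in either direction; inactive = both scores lie inside the 99.7% bounds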;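 also: scored against the spread of the other compound wells on the same plate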
PostGolgi yeast: phenotypic screen on post-Golgi transport, primary screen; post-Golgi transport phenotypic cell assay; inhibition, % at 10 µM; 98,000 compounds, 0.9% hits; AID 739, 2007;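 also: yeast cells grown in 1536-well plates; yeast grown about 18 h at 30C before absorbance read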
PLAP act: PLAP enzyme activators, biochemical, luminescence, HTS; Alkaline phosphatase, placental type (Homo sapiens), P05187; purified PLAP enzyme, luminescent substrate read-out; active compounds read high; 96,000 compounds, 1.2% hits; activation fold at 20 µM; in the data active = activation fold above about 2
Target sequence (P05187 whole entry, looked up): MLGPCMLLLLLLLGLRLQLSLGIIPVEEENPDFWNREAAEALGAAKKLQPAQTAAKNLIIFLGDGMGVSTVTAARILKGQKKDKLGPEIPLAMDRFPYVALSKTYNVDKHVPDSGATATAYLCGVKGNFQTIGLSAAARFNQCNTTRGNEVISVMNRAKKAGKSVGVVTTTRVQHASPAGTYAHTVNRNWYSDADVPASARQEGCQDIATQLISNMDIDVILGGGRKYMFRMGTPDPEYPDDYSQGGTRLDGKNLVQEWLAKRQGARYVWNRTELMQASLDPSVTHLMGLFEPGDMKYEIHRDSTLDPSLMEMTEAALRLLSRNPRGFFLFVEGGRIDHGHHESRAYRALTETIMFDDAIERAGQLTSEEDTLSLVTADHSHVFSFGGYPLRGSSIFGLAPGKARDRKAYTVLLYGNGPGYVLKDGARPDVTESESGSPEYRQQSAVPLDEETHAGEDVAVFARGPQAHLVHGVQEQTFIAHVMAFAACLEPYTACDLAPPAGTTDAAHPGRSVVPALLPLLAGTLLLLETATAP
Cav32 inh: Cav3.2 calcium influx blockers – cell-based, Fluo-4 calcium fluorescence, FDSS, MLSMR library, primary screen | 100,000 compounds, 4% hits | Cav3.2-expressing cells; active compounds read low | Voltage-dependent T-type calcium channel subunit alpha-1H (Homo sapiens), O95180 | B-score at 10 µM;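 active = single-dose well whose peak fluorescence ratio is a statistical outlier from its plate by either plate-standardised score or position-corrected B-score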
* marks the source's active call; other numbers are inactive results; nt = no result shown. An excerpt weighted towards active compounds, which were near 12% of everything screened. Rule as the data show it, unless noted: active = inhibition above about 30%; inactive = the rest.

SMILES | D1 mod | PostGolgi ctrl | DAT uptake mod | PostGolgi yeast | PLAP act | Cav32 inh
O=C(NCc1ccco1)/C(=C/c1cccnc1)NC(=O)c1ccco1 | nt | 6.5 | 0.348 | 13.2 | 0.9 | 0.297
O=C(CCCN1C(=O)c2ccccc2C1=O)OC1CSCC1NC(=O)c1ccccc1 (stereo not drawn) | nt | -4.0 | 0.711 | -2.4 | 1.1 | 0.0186
COCCCNC(=S)NNC(=O)c1ccc2c(c1)OCO2 | nt | 4.0 | -0.351 | 21.0 | 2.2* | -0.173
Cc1cccc(-c2nc3ccccc3c3nncn23)c1 | 14.5* | -2.6 | 0.0702 | 0.6 | 1 | 0.937
CCOc1cccc(-c2nn3c(-c4cc(C)[nH]n4)nnc3s2)c1 | 0.722 | 21.3 | 0.745 | 2.7 | 2.4* | 2.05
CC1(C)CC2CC(C)(CN2C(=O)COC(=O)c2ccc(Cl)c(N)c2)C1 (stereo not drawn) | nt | 17.4 | -0.225 | -1.4 | 0.9 | -6.45*
O=C(COc1ncnc2ccccc12)N1CCN(S(=O)(=O)c2ccc(Cl)cc2)CC1 | nt | -7.1 | -1.12 | -7.0 | 1.3 | 0.642
COC(=O)c1ccccc1NC(=O)c1cnn2c(C(F)F)cc(C3CC3)nc12 | 0.397 | 42.9* | -0.462 | 17.5 | 1.1 | -2.75
N#CNC1=NCN(Cc2ccccc2)CN1 | 1.01 | 12.2 | -0.271 | -4.6 | 1.1 | -1.24
CCn1c(SCC(=O)c2ccc3c(c2)Cc2ccccc2-3)nnc1-c1ccc(N)cc1 | nt | 15.5 | 1.71* | -6.7 | 1 | 0.0446
O=C(CCC(=O)N(CC(=O)NC1CCCCC1)c1ccc2c(c1)OCO2)Nc1ccccn1 | 1.48 | 7.5 | 0.53 | -1.4 | 1.6 | -5.72*
Cc1ccc(OC(=O)CCc2c(C)nc3ncnn3c2C)cc1 | -0.376 | -1.0 | 0.494 | -0.9 | 1.1 | -1.13
c1ccc2c(N3CCOCC3)nc(N3CCOCC3)nc2c1 | nt | nt | -0.331 | nt | nt | 0.529
c1ccc(CNC2=NCCC2)nc1 | -1.12 | -5.7 | -0.736 | -3.2 | 1.2 | -0.583
CC(C)(C)n1nnnc1CN(Cc1ccco1)Cc1cc2cc3c(cc2[nH]c1=O)OCO3 | 0.652 | 1.2 | 1.52* | -2.8 | 0.9 | 0.372
Cc1cc2nnc(SCC(=O)OC(C)C)n2c2ccccc12 | nt | 0.6 | nt | -2.1 | 1.1 | 0.331
COc1cc([N+](=O)[O-])ccc1NC(=O)CCCOc1ccc(C)cc1 | nt | 7.8 | 0.569 | -9.0 | 0.9 | -0.504
Cc1ccc(OCc2nnc(SCC(=O)Nc3ccc4c(c3)OCCO4)n2Cc2ccco2)cc1 | -0.564 | 11.8 | 0.857 | 0.5 | 1.6 | -5.95*
Cn1c(CNc2nc(-c3ccccc3)cs2)nnc1SCC(=O)OC1CCCCC1 | -0.188 | 9.1 | 1.18 | -0.6 | nt | -6.11*
COc1ccc(S(=O)(=O)NC2CC3CCC2C3)cc1Cl (stereo not drawn) | 0.307 | 94.9* | -0.464 | 81.4* | 0.7 | -2.85
O=C(NCc1ccco1)c1cc(-c2ccccn2)nc2ccccc12 | nt | -4.7 | 1.12 | -7.4 | 0.7 | -0.623
CCCn1c(/N=C/c2cc(OC)ccc2O)nc2ccccc21 | 0.12 | 6.7 | 0.222 | 4.4 | 0.8 | 0.0351
COc1ccc(-c2cc3nc4c(c(N5CCC6(CC5)OCCO6)n3n2)CCCC4)cc1 | 3.71* | nt | nt | nt | nt | nt
COc1ccccc1N1C(=O)CCC1(C#N)c1ccccc1 (stereo not drawn) | -0.639 | 14.0 | -0.961 | -9.7 | 1.1 | 0.525
COCn1c(-c2ccc(OC)c(OC)c2)nc2ccccc21 | 2.14 | 17.6 | -0.135 | 5.3 | 0.9 | -0.125
COC(=O)c1oc2ccc(Br)cc2c1NC(=O)CCN1CCOCC1 | -0.234 | 7.6 | 0.0162 | -3.8 | 1.5 | 0.36
O=C(NCc1ccccn1)C1CC(c2ccc(F)cc2)=NO1 (stereo not drawn) | nt | 3.5 | -0.0608 | -0.8 | 1 | 0.985
Cc1ccc(C)c(-n2c(SCC(=O)Nc3nonc3C)nnc2-c2ccoc2C)c1 | 0.749 | 11.7 | 0.929 | -3.3 | 1.2 | -5.96*
N#CCSc1nnc(Cc2ccc3c(c2)OCO3)o1 | -1.18 | 3.0 | -0.944 | -1.4 | 0.9 | 0.709
COc1cc2c(cc1NC(=O)CSc1nnnn1-c1ccccc1)oc1ccccc12 | 2.64 | -1.0 | -0.498 | 0.0 | 0.8 | -0.00562
